The values that follow come from PubChem BioAssay AID485273 (Sanford-Burnham Center for Chemical Genomics, 2010).

Among all 330,000 compounds or so, about 1,500 (0.45%) were called active. No stated cut-off is given here; in the data, active means inhibition above about 45% (passing the limit was not always enough); inconclusive means no clear call, values can overlap the other calls. Shown is part of a subset that was picked to be rich in actives.

Sequence of Ubiquitin-conjugating enzyme E2 N (Homo sapiens) (P61088 whole entry, looked up): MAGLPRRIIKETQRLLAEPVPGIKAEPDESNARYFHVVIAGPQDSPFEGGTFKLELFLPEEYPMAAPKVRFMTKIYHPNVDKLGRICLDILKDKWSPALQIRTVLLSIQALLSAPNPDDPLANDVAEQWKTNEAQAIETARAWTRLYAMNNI

This assay addresses Ubiquitin-conjugating enzyme E2 N (Homo sapiens) (UniProt P61088). In words: blockers of UBC13 ubiquitin chain synthesis – biochemical, TR-FRET, uHTS, primary screen (AID 485273). The note with it: UBC13 polyubiquitin chain formation, at 20 µM, hits give high values.
As a reminder, the inhibition is the change of the read-out against control, counted positive when it falls. Regarding `CCOc1cc(C(C(=O)NCC2CCCO2)N(C(=O)Cn2nnc3ccccc32)c2cccc(OC)c2)ccc1O` (stereo unspecified), the inhibition was 4% (inactive).
With `CC(C)(C)c1cc2cccnc2n1Cc1cccc(F)c1`, the inhibition is 11.4% (inactive).
`Cc1ccc(NC2=C(Cl)C(=O)OC2OC(=O)c2ccccc2C)cc1` (stereo unspecified): the inhibition is 53.9% (active).
With `c1ccc(C[C@H]2CNCCN2CCC23CC4CC(CC(C4)C2)C3)cc1`, the inhibition is 55.8% (active).
Take `Cc1nn(CCCC(=O)NCc2ccccc2Cl)c(=O)c2nccn12`: the inhibition is -2.4% (inactive).
For the compound `Cc1ccccc1C(=O)OC1OC(=O)C(Cl)=C1Nc1ccccc1` (stereo unspecified), the inhibition is 78% (active).
Regarding `CCN1C(=NCc2ccc(OC)cc2)N[C@@H](CCc2ccccc2)[C@H](C(=O)NCc2ccc(OC)cc2)[C@H]1C`, the inhibition was 48.7% (active).
Next, `CCCC1C(=O)N2C(N(C)C)=Nc3ccc(C)cc3N2C1=O` (stereo unspecified): -21% (inactive); `Cn1c(CCC(=O)OCC(=O)NCc2ccccc2Cl)nc(=O)c2ccccc21`: 2.8% (inactive); `C=CCNCCCCOc1ccccc1`: 9.8% (inactive).
Next, `COc1ccccc1-c1sc2ccccc2c1-c1ccc(Br)nc1`: 21.7% (inactive).
Take `CCOc1ccc(N(CC(=O)NCCc2ccc(OC)cc2)S(C)(=O)=O)cc1`: the inhibition is 3.8% (inactive).
Next, `Cc1ccc2c(C)c(C(=O)N3CCC(N4CCC(C(=O)NC5CC5)CC4)CC3)oc2c1`: -16.4% (inactive).
For `CCC1=Nc2cc(C(=O)NCCN3CCCC3)ccc2Sc2ccc(C)cc21`, the inhibition is 17.6% (inactive).
As for `CCCCCCCCCCOC(=O)Cn1c(COc2cccc(OC)c2)[n+](C)c2ccccc21`, the inhibition was 58.1% (active).
For the compound `CCc1ccc(NC(=O)C(C)OC(=O)/C=C/c2cccc([N+](=O)[O-])c2)cc1` (stereo unspecified), the inhibition is -15.4% (inactive).
For `COc1cc(C(C(=O)NC2CCCC2)N(Cc2ccccc2)C(=O)c2snc(C(N)=O)c2N)ccc1O` (stereo unspecified), the inhibition is 13.8% (inactive).
Next, `COc1ccccc1N1CCN(C(=O)c2cc(=O)c3cc(C)cc(C)c3o2)CC1`: -5.8% (inactive); `COc1ccccc1-c1sc2ccccc2c1C#CC1(O)CCCCC1`: -2.3% (inactive); `O=C(Nc1cccc(C(=O)NC2CC2)c1)c1ccc(F)c(S(=O)(=O)N2CCOCC2)c1`: 3.1% (inactive).
As to `CN1CCC(CN)(N2CCN(c3ccccc3)CC2)CC1`, the inhibition was 57.8% (active).
Regarding `Cc1cc(C)c(S(=O)(=O)c2ccccc2)c(OC(=O)c2c(F)cccc2Cl)n1`, the inhibition was 2.7% (inactive).
Regarding `C#CCOCCOCCOCCNc1nc(N2CCN(C(=O)[C@H](C(C)C)n3cc(CCO)nn3)CC2)nc(N2CCN(C(=O)[C@H]([C@@H](C)CC)n3cc(CCCN=C(N)N)nn3)CC2)n1`, the inhibition is 19.7% (inactive).
Next, `N#CCc1ccc(NC(=O)c2ccccc2C(=O)Nc2ccc(CC#N)cc2)cc1`: 2.2% (inactive); `CCCN1CCn2c3c(c4cc(Br)ccc42)CCCC31` (stereo unspecified): -1.1% (inactive); `CN1CCN(CCCNC(=O)c2ccc(/C=C3\Oc4ccccc4N(Cc4ccc(Cl)cc4)C3=O)cc2)CC1`: 80.8% (active).
Next, `O=[N+]([O-])c1cccc(S(=O)(=O)NCc2ccccn2)c1`: -12.9% (inactive); `COc1ccc(C(=O)Nc2ccc(-n3nncc3C(C)(C)C)cc2)cc1`: -4.8% (inactive).
Consider `COC(=O)Nc1ccc(S(=O)(=O)N(C)CC(F)(F)C(F)F)cc1`, for which the inhibition is 4.1% (inactive).
Next, `O=C(COC(=O)Cn1cnc2ccccc2c1=O)NCc1ccccc1Cl`: 45.4% (active).
Next, `COc1ccccc1N(C)S(=O)(=O)c1ccc(Cl)c(C(=O)N2CCC(C(N)=O)CC2)c1`: 1.7% (inactive).
In the case of `Nc1nc(SCC(=O)NN(c2ccccc2)c2ccccc2)n[nH]1`, the inhibition is -4.6% (inactive).
Regarding `Cc1cccc(N2CCN(C(C)C(=O)N3CCc4ccccc43)CC2)c1C` (stereo unspecified), the inhibition is -1.5% (inactive).
In the case of `CCCCNC(=O)c1ccc(-n2c(=S)[nH]c3ccccc3c2=O)cc1`, the inhibition is 43.8% (inactive).
Regarding `O=c1cc(CO)oc(C(Nc2cccc(C(F)(F)F)c2)c2ccccn2)c1O` (stereo unspecified), the inhibition is 97.1% (active).
For `O=S(=O)(NC1CCCC1)c1ccc(-n2cnnn2)cc1`, the inhibition was 0.2% (inactive).
On to `CCCCCCCCCCOC(=O)Cn1c(COc2ccc(C)cc2)[n+](C)c2ccccc21`, for which the inhibition was 44.2% (inactive).
As to `CC(CC(=O)N1CCN(c2ccccc2)CC1)c1ccccc1` (stereo unspecified), the inhibition was 9.2% (inactive).
Take `CCOC(=O)[C@@H]1[C@H]2COc3cc(OC)ccc3[C@H]2N2C(=O)N(c3ccc(F)cc3)C(=O)[C@]12C`: the inhibition was 53.6% (active).
Take `C#CCNC(=O)C1=C[C@@H](c2ccccc2)[C@H](CCCO)[C@@H](OCC)O1`: the inhibition was 0.9% (inactive).
As for `CN(C)CC(O)COc1ccc(C(C)(C)c2ccc(OCC(O)CN(C)C)cc2)cc1` (stereo unspecified), the inhibition was 59.2% (active).
In the case of `COc1cc(NC(=O)c2ccc(CNc3c(N4CCCC4)c(=O)c3=O)cc2)cc(OC)c1OC`, the inhibition is -3.8% (inactive).
Regarding `CCCCCN(C(=O)CCC(=O)OCC(=O)NCc1ccc(OC)cc1)c1c(N)n(CCCC)c(=O)[nH]c1=O`, the inhibition was 2.5% (inactive).
Turning to `c1ccc2c(CCN3CCNC[C@H]3Cc3cccc4ccccc34)cccc2c1`, the inhibition was 46.1% (active).
Next, `COC(=O)c1ccccc1NC(=O)C1CCN(C(=O)N2CCOc3ccccc32)CC1`: 6.2% (inactive); `O=C1C(=O)N(c2ccccc2)c2ccccc21`: -10.7% (inactive).
Turning to `O=C(NCC(c1cccs1)N1CCOCC1)c1cc(-c2ccccn2)nc2ccccc12` (stereo unspecified), the inhibition was 1.9% (inactive).
For the compound `CC1CN(C(=O)CCC(=O)NCCCN2CCC(Cc3ccccc3)CC2)c2cc(Cl)ccc2O1` (stereo unspecified), the inhibition is 64.4% (active).
For the compound `CCCn1c(SCC(=O)Nc2cccc(C(=O)OCC)c2)nnc1-c1ccoc1C`, the inhibition is 11.9% (inactive).
Next, `COc1cccc(CN(C)CC(O)COC(c2ccccc2)c2ccccc2C)c1` (stereo unspecified): 19.2% (inactive).
Next, `CN(C)c1ccnc2sc3c(=O)n(Cc4ccccc4)cnc3c12`: 48% (active); `CC(C)C[C@H](CO)Nc1nc(N(C)c2cccc(Cl)c2)c2ncn(C(C)C)c2n1`: 24.1% (inactive).
In the case of `CC1(C)O[C@@H]2[C@H](O1)[C@@H](COS(=O)(=O)O)O[C@H]2n1cnc2c(=O)[nH]cnc21`, the inhibition was -0.9% (inactive).
For the compound `C#CCOCCOCCOCCNc1nc(N2CCN(C(=O)[C@H](C(C)C)n3cc(CCO)nn3)CC2)nc(N2CCN(C(=O)[C@H](C(C)C)n3cc(CCO)nn3)CC2)n1`, the inhibition is -11.8% (inactive).
Next, `O=C(c1ccccc1)c1ccc(C(=O)N2CCN(c3ccccc3)CC2)cc1`: 4.4% (inactive); `CC(C)NC(=O)C(=O)NCCCOC(C)C`: -2.8% (inactive).
With `CCCCn1c(N)c(N(CC)C(=O)c2ccccc2C(F)(F)F)c(=O)[nH]c1=O`, the inhibition was -4.3% (inactive).
As for `O=C(CN1CCN(c2ccc(O)cc2)CC1)NC1CCCc2ccccc21` (stereo unspecified), the inhibition is 7.1% (inactive).
`CCCS(=O)(=O)Nc1c(C(=O)O)[nH]c2ccccc12`: the inhibition was 8.6% (inactive).
As to `OCCn1c(-c2ccccc2)csc1=Nc1ccccc1`, the inhibition was -10.7% (inactive).
Take `CC1CN(C(=O)CCC(=O)NCc2cccnc2)c2ccccc2O1` (stereo unspecified): the inhibition was 2.3% (inactive).
As to `COc1ccc2sc(-c3ccc(S(C)(=O)=O)cc3)c(C#Cc3cncn3C)c2c1`, the inhibition is 47.1% (active).
With `O=C(NCCCN1CCOCC1)c1ccc2c(c1)N(Cc1cccc(F)c1)C(=O)c1ccccc1S2`, the inhibition is 13.3% (inactive).
`COc1ccc(NC2=CC(=S)NC(C)(C)C2)cc1`: the inhibition is -9.8% (inactive).
Next, `COc1ccc(-c2sc3ccc(OC)cc3c2C#Cc2ccccn2)cc1`: 29.9% (inactive); `COc1cc(OC)cc(-c2sc3ccc(OC)cc3c2-c2ccc3cc[nH]c3c2)c1`: 9.4% (inactive).
As to `CCCCOCCCNC(=O)c1ccccc1OCC`, the inhibition was 1.4% (inactive).
Consider `CCN(CC)S(=O)(=O)c1ccc(NC(=O)c2cccnc2Cl)c(NC(=O)c2cccnc2Cl)c1`, for which the inhibition was -5.6% (inactive).
Turning to `CC(C)(c1ccccc1)c1ccc(OCCN)cc1`, the inhibition is 16.7% (inactive).
Consider `CCCN1CCN(C(=O)CCCNC(=O)c2ccc(Cl)cc2)CC1`, for which the inhibition was -6.8% (inactive).
For the compound `Cc1ccccc1-n1cc(CNC(=O)C2CCC(=O)N(C3CC3)C2)cn1` (stereo unspecified), the inhibition was 8.4% (inactive).
Next, `O=C(NCc1ccco1)c1ccc(NS(=O)(=O)c2cccc([N+](=O)[O-])c2)cc1`: -4.6% (inactive); `CC(c1ccco1)N(C(=O)COc1ccccc1[N+](=O)[O-])c1ccccn1` (stereo unspecified): -13.5% (inactive).
Turning to `O=C1OC(OC(=O)c2ccccc2Br)C(N2CCOCC2)=C1Cl` (stereo unspecified), the inhibition is 15.6% (inactive).
As to `COc1cccc(-c2ccc(SCC(=O)N3CCN(c4ccccc4)CC3)nn2)c1`, the inhibition is -10.5% (inactive).
Next, `CNC(=S)NNC(=O)c1ccc(N(C)C)cc1`: -10.9% (inactive).
As for `FC(F)(F)c1ccnc(Oc2ccc(C3=NCCS3)cc2)c1`, the inhibition is 7.6% (inactive).
Consider `C#CCOCCOCCOCCNc1nc(N2CCN(C(=O)[C@H](CCCCN)n3cc(CCC(=O)O)nn3)CC2)nc(N2CCN(C(=O)[C@H](CCCCN)n3cc(CC(C)O)nn3)CC2)n1` (stereo partly specified), for which the inhibition is 2% (inactive).
Regarding `COc1cccc2sc3cc(NCC[C@@H]4CCCN4C)ccc3c(=O)c12`, the inhibition was 45.1% (active).
For `Cc1nonc1C1CCCN1Cc1nc(-c2ccc(F)cc2F)oc1C` (stereo unspecified), the inhibition is 0.7% (inactive).
Consider `CCN(CC)C(=O)N(CC)Cc1ccccc1`, for which the inhibition is 6.4% (inactive).
